Source: PubChem
VDR inh = inhibitors of human vitamin D receptor; VDR-SRC2-3 peptide fluorescence polarization, 2 h; Potency, µM, hits mostly inhibitors; 400,000 tested, 0.93% active
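Compounds are added to VDR with labelled SRC2-3 coactivator peptide and held 2 h at room temperature. Inhibition of the VDR–peptide interaction is then read as a change in fluorescence polarization.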
PLK1 PBD block = inhibitors of human PLK1 polo-box domain binding. AID 720504. 360,000 tested, 2.8% active. Potency, µM, usual class: inhibitors. Plk1 PBD binding of FITC phosphopeptide, fluorescence polarization. P53350; note: series mostly up to about 57 µM; nearly all actives have a fitted effect of over 65% in size
DT40 TDP1 no CPT = qHTS for Inhibitors of human tyrosyl-DNA phosphodiesterase 1 (TDP1): qHTS in cells in absence of CPT. DT40 Tdp1-/- hTDP1 cells, no CPT, ATP luminescence, 48 h. Potency, µM (doses to about 46.2 µM), actives largely listed as inhibitors. 420,000 tested, 15% active; note: nearly all actives have a fitted effect of over 55% in size
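Stably hTDP1-transfected Tdp1-null chicken DT40 cells were treated with library compounds minus camptothecin and grown for at least 48 hr at 37 °C, after which cellular ATP was quantified by luminescence.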
TDP1 block = blocks human tyrosyl-DNA phosphodiesterase 1; recombinant TDP1, AlphaScreen DNA substrate cleavage; Potency, µM (highest dose often 130 µM), hits mostly inhibitors; Q9NUW8; 350,000 tested, 0.28% active; AID 485290; note: nearly all actives have a fitted effect of over 40% in size
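E. coli-derived human Tdp1, 1 nM final. Cpd preinc 15 min RT; substrate 15 nM final, 5 min RT; AS bead mix 10 ug/ml final, 10 min RT. Signal loss = tyrosine-FITC cleavage. No-enzyme wells = max signal.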
KAT2A inh = inhibitors of human GCN5L2 histone acetyltransferase | GCN5L2 HAT assay, ThioGlo1 CoA-SH fluorescence | AID 504327 | Q92830 | Potency, µM (series often up to 58.9 µM), hits mostly inhibitors | 390,000 tested, 0.21% active
Target sequence (Q92830 whole entry, looked up): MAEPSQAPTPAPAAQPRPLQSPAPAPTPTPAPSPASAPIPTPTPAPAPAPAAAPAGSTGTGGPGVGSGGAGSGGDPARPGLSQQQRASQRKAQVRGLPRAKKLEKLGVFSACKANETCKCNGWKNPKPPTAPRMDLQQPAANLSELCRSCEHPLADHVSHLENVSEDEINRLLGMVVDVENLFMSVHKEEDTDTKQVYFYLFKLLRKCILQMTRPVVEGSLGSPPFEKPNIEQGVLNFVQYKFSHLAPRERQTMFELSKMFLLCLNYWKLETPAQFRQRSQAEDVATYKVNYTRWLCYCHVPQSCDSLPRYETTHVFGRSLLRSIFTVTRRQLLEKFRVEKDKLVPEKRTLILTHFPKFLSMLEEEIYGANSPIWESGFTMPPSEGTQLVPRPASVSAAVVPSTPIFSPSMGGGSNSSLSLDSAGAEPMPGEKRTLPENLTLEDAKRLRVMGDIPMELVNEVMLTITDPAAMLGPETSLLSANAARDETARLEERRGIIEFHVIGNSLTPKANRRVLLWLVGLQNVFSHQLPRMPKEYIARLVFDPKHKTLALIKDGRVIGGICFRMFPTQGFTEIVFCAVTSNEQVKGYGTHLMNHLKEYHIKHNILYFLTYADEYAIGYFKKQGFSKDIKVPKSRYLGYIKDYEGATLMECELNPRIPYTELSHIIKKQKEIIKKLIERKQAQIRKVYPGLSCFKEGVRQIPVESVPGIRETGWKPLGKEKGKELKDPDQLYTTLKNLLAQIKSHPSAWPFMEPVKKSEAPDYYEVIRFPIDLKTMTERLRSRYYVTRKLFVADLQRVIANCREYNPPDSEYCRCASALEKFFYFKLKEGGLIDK
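Titration-based screen in which CoA formation is detected via maleimide probe ThioGlo1 (50uM) turning fluorescent on thiol reaction; substrates H3(1-25) 75uM and acetyl-CoA 70uM, GCN5L2 20nM, 20 min incubation at room temperature.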
DT40 TDP1 CPT = DT40-hTDP1 cell growth loss with CPT; 420,000 tested, 12% active; chicken DT40 Tdp1-/-;hTDP1 cells + 20 nM CPT, ATP luminescence, 48 h; Potency, µM (highest dose often 46.2 µM), usual class: inhibitors; note: nearly all actives have a fitted effect of over 55% in size
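Cell growth measured by CellTiter-Glo luminescence after a minimum 48 h, 37 C compound exposure with 20 nM CPT in Tdp1-knockout DT40 cells stably expressing hTDP1, seeded 400/well; qHTS titration format.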
Hits are given with their value; – = inactive; ? = inconclusive; · = no result shown; [ ] = dose if it differs, or a comment. In the library only some 18% were active in any assay of this set; here they are far more common. Calls come from the whole dose curve; as a rule, active = well fitted curve in the direction sought with a large enough effect; inconclusive = small, poorly fitted or top-dose-only effect, or another doubt; inactive = no such curve, though single readings can be large; an effect the other way counts as inactive or inconclusive.

SMILES	VDR inh	PLK1 PBD block	DT40 TDP1 no CPT	TDP1 block	KAT2A inh	DT40 TDP1 CPT
CNc1nc2ccccc2n1/N=C/c1cccc(OC)c1OC	–	–	20.6µM	–	–	?
CCOc1ccc2c(c1)C(=NNC(=O)c1ccccn1)c1cc(OCC)ccc1-2	–	–	?	·	·	?
COc1cccc(/C=N/Nc2nn3cnnc3c3ccccc23)c1	–	–	21µM	–	–[0.501 µM]	13µM
O=C(Nc1nnc(C2CC2)s1)c1n[nH]c(=O)c2ccccc12	–	–	–	–	–	–
N#Cc1c(N)n(CCOC(=O)c2cccc(Br)c2)c2nc3ccccc3nc12	–	–	?	–	·	–
CN(C)c1ccc(-c2ccnc3c2CC(C)(C(=O)NCc2ccc(F)c(F)c2)O3)cc1 (centres undefined)	·	–	9.2µM	·	·	9.2µM
CC1CCC(C(C)C)C(OCC(O)CNC(C)c2ccccc2)C1 (centres undefined)	–	–	14.6µM	–	–	?
CCOc1cc(S(=O)(=O)NCc2ccncc2)c(C)cc1C	–	–	–	–	–	–
O=C(CN1C(=O)c2ccccc2S1(=O)=O)NCCSCc1c(F)cccc1Cl	–	–	–	–	–	–
CC(C)N(C(=O)[C@H]1CC(CC(=O)NCc2cccc(C(F)(F)F)c2)C(=O)N2CCc3c([nH]c4ccccc34)[C@]12C)C(C)C (some centres undefined)	–	–	23µM	–	–	18µM
CC[C@@H](C)[C@H]1O[C@]2(CC[C@@H]1C)C[C@@H]1C[C@@H](C/C=C(\C)[C@@H](O[C@H]3C[C@H](OC)[C@@H](O[C@H]4C[C@H](OC)[C@@H](O)[C@H](C)O4)[C@H](C)O3)[C@@H](C)/C=C/C=C3\CO[C@@H]4[C@H](O)C(C)=C[C@@H](C(=O)O1)[C@]34O)O2	·	·	·	–	·	·
COc1cccc(C(C2=C(O)CC(C)(C)CC2=O)C2C(=O)CC(C)(C)CC2=O)c1 (centres undefined)	?	?	–	–	–	–
COc1ccccc1CCNC(=O)C(=O)NCC(c1ccco1)S(=O)(=O)c1ccc(F)cc1 (centres undefined)	–	·	?	–	–	16µM
CCCC(C)c1nnc(NC(=O)CN2C(=O)c3ccccc3C2=O)s1 (centres undefined)	–	26.7µM	–	–	–	–
COc1ccc(OC)c(NC(=O)CCN2CC(C)CC(C)C2)c1 (centres undefined)	–	24µM	–	·	–	–
Cc1cc(C)c2nc(N3CCC(C(=O)NCCCN4CC(C)CC(C)C4)CC3)sc2c1 (centres undefined)	–	–	23.1µM	–	–	?
O=C(CN1C(=O)NC2(CCCc3ccccc32)C1=O)NCc1ccc(Cl)cc1Cl (centres undefined)	–	–	?	–	–	?
O=C(CCCSc1nnc(SCCCC(=O)c2ccc(F)cc2)s1)c1ccc(F)cc1	–	–	?	–	–	18µM
Cc1ccc(C(=O)/C=C/c2ccccc2[N+](=O)[O-])cc1	?	27µM	18µM	–	–	?
Cc1cc(C)cc(NC(=O)CSc2nc3c(oc4ccccc43)c(=O)n2-c2ccccc2)c1	–	–	?	–	–	–
CS(=O)(=O)c1ccc(C(=O)N2CC(=O)Nc3ccccc32)cc1	–	–	–	–	–	–
C[C@H]1CN([C@@H](C)CO)C(=O)CCCn2cc(nn2)CO[C@@H]1CN(C)C(=O)Oc1ccccc1	·	–	–	·	·	–
COC1CCCN(C(=O)c2ccc3oc(Cc4ccc(Cl)cc4)nc3c2)C1 (centres undefined)	–	–	?	–	–	–
COc1ccc(N2CCCC2)c(NC(=O)c2ccc([N+](=O)[O-])o2)c1	79µM	24µM	18µM	–	–	7.3µM
COc1ccccc1NC(=O)CSC1CC(=O)N(c2ccc3c(c2)OCO3)C1=O (centres undefined)	–	–	6.51µM	–	–	4.61µM
SMILES	VDR inh	PLK1 PBD block	DT40 TDP1 no CPT	TDP1 block	KAT2A inh	DT40 TDP1 CPT
C/C=C(/C)C(=O)O[C@@H]1[C@H](OC(C)=O)c2c(ccc3ccc(=O)oc23)OC1(C)C	–	–	16µM	–	–	?
O=C(O)c1ccc(N2C(=O)/C(=C/c3ccc(-c4ccc([N+](=O)[O-])cc4)o3)C=C2c2ccccc2)cc1	?	12µM	?	–	–	?
C=CCOc1ccc(CN(C)c2ccc(S(=O)(=O)N3CCN(C)CC3)cc2[N+](=O)[O-])cc1	–	–	?	–	–	?
CCN(CC)c1ccc(S(=O)(=O)N2CCOCC2)cc1NC(=O)CSc1nncn1C	–	–	–	–	–	–
Cc1cccc(N2CCN(S(=O)(=O)c3ccc4c(c3)C(C)(C)C(=O)N4C)CC2)c1C	–	–	?	·	–	?
CC(=O)c1cc(-c2ccc(F)cc2)n(CC(=O)NC2CCC(C)CC2)c1C (centres undefined)	–	·	?	–	–	?
CNC(C)C#Cc1ccc2c(=O)c3cc(C)c(C)cc3oc2c1 (centres undefined)	–	–	29µM	·	·	?
Cc1ccc2c(CN3CCN(c4ccccc4)CC3)cc(=O)oc2c1	·	–	–	·	·	–
Cc1ccc(NC(=O)CSc2nnc(-c3cc(C)[nH]n3)n2N)c(C)c1	–	–	–	–	–	–
Cc1c(Cl)cccc1NS(=O)(=O)c1c(C(=O)N2CCOCC2)c(C)n(C)c1C	–	–	–	–	–	–
COc1cccc(C2c3c(ncn(-c4ccccc4Br)c3=N)Oc3ccc4ccccc4c32)c1 (centres undefined)	·	·	·	–	·	·
CS(=O)(=O)Nc1cccc(NC(=O)C2Cc3c(-c4ccco4)ccnc3O2)c1 (centres undefined)	·	–	13µM	·	·	?
O=C1CC(c2ccccc2)Cc2[nH]c(=O)c(-c3nc(-c4ccc(Cl)c(Cl)c4)cs3)cc21 (centres undefined)	–	·	2.31µM	–	–	3.26µM
Cc1cc(Cl)c2oc(C(=O)N(C)C3CCOC3)c(C)c2c1 (centres undefined)	?	3.4µM	?	–	–	?
Cc1ccc(CN2CCC(C)(Oc3ccc(Cl)cc3)C2)cc1 (centres undefined)	·	–	?	·	·	?
Cc1ccc(S(=O)(=O)N2CCN(C(=O)CNC(=O)c3ccc(Br)o3)CC2)cc1	–	–	–	–	–	–
COc1ccccc1C(=O)Nc1nc(-c2ccccc2)ns1	–	·	23µM	–	–	–
CC1=C(/C=C/C(=O)O)C(C)(C)CCC1	–	–	–	–	–	–
CCc1ccc(C(=O)c2cnc3ccc(F)cc3c2S(=O)(=O)c2ccccc2)cc1	–	·	5.8µM	–	–	5.17µM
Nn1c(-c2ccccc2)nc2ccccc2c1=O	–	–	–	–	–	–
O=C(COC(=O)c1nc(Cl)ccc1Cl)NCc1ccc(Cl)cc1	–	–	?	–	–	–
Cc1ccc(F)c(NC(=O)/C(C#N)=C(\O)c2ccc(C(C)(C)C)cc2)c1	?	30µM	?	–	?	–
Cc1nc2ccccc2n1CCc1nc2c3ccccc3nc(SCC(=O)Nc3ccc(C(C)C)cc3)n2n1	–	·	9.2µM	–	–	11.6µM
